According to PubChem BioAssay:
Activity calls are given as the source filed them. Unless noted, no rule for the calls is given here.

Tests used:
[1] = test system: XIP peptide (Xip251-270) binding; assay: small-molecule binders of XIP peptide, primary screen, biochemical, small-molecule microarray, fluorescence 635/667 nm, 0.1 µg/mL protein (AID 1182); settings: fluorescent protein binding, 635 nm, higher = more signal, called active from +8 up or from −8 down
XIP peptide (Xip251-270) = assay: small-molecule binders of XIP peptide, primary screen, biochemical, small-molecule microarray, fluorescence 635/667 nm, 0.5 µg/mL protein (AID 1183); settings: small-molecule microarray binding, fluorescence 635 nm; higher = more signal
[2] = Plasmodium falciparum growth inhibition, primary screen, strain 3D7, DAPI fluorescence, 100 nL (AID 1184);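 also: parasites grown inside human red blood cells in medium with human serum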; settings: P. falciparum 3D7 growth, 3 d, higher = more signal
[3] = target: Homeobox protein Hox-A13 (Mus musculus) (UniProt Q62424); assay: inhibitors of HoxA13-DNA binding, primary screen, biochemical, fluorescence polarization, labeled oligonucleotide (AID 1185); settings: 15 min, higher = more signal, called active from +8 up or from −8 down
[4] = inhibitors of hydroxyurea-induced Chk1 phosphorylation, primary screen, imaging, HeLa, phospho-Chk1 antibody, percent positive cells (AID 1186); settings: hydroxyurea-induced phospho-Chk1 immunofluorescence imaging, higher = more signal
[5] = inhibitors of hydroxyurea-induced Chk1 phosphorylation, primary screen, imaging, HeLa, phospho-Chk1 nuclear intensity (AID 1187); settings: hydroxyurea-induced phospho-Chk1 immunofluorescence imaging, higher = more signal

Sequence of Homeobox protein Hox-A13 (Mus musculus) (Q62424 whole entry, looked up): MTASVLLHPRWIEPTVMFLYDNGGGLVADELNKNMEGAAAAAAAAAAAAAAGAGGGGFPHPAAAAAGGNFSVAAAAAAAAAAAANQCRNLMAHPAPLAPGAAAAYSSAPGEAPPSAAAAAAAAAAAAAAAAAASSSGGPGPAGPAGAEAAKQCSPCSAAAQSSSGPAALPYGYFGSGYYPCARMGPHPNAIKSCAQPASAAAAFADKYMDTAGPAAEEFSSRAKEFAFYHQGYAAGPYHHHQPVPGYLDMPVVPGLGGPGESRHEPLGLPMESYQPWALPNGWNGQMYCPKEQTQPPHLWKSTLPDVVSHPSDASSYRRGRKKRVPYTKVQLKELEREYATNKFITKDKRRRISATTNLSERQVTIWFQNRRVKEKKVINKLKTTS

| SMILES | composite z-score [1] | composite z-score (XIP peptide (Xip251-270)) | z-score [2] | z-score [3] | z-score [4] | z-score [5] |
| --- | --- | --- | --- | --- | --- | --- |
| O=C(NCc1ccccc1)[C@]1(Cc2ccccc2)N=C(c2ccc(OCCCO)cc2)O[C@@H]1c1ccccc1 | 0.0268 (inactive) | 0.117 | -2.18 | -2.75 (inactive) | -0.875 (inactive) | -1.17 (inactive) |
| CCOC(=O)C[C@H]1[C@H](OC(=O)c2cc3ccccc3oc2=O)[C@@H](NC(=O)c2ccc3ccccc3n2)c2cc(OCCCO)ccc2N1C(=O)c1ccc2ccccc2n1 | -0.276 (inactive) | 0.484 | -1.15 | -1.29 (inactive) | -0.443 (inactive) | -0.134 (inactive) |
| C=CCC(OC(C)=O)[C@@H]1[C@@H](N(Cc2ccc(-c3ccccc3)cc2)C(=O)Cc2ccc(OC)cc2)c2cc(OCCCO)ccc2N1C(=O)c1ccc(-c2ccccc2)cc1 (stereo partly specified) | -0.0622 (inactive) | -0.698 | -2.91 | -1.52 (inactive) | -0.244 (inactive) | 0.158 (inactive) |
| CC(C)CNC(=O)[C@@]1(C)c2ccccc2C(=O)N(Cc2ccccc2)[C@H]1c1ccc(CO)cc1 | 1.06 (inactive) | -0.951 | 0.301 | -2.75 (inactive) | 0.105 (inactive) | -0.267 (inactive) |
| CC(C)N1CC=CC23O[C@@H]4C=CCOC(=O)[C@@H]4[C@H]2C(=O)N(CCCCCCO)[C@@H]3C1=O (stereo partly specified) | -0.0725 (inactive) | -0.262 | -0.511 | -3.69 (inactive) | 0.477 (inactive) | 0.454 (inactive) |
| O=C1NC(=O)C2C1C=CC(C(O)c1ccc3c(c1)OCO3)N2Nc1ccc(Cl)cc1Cl (stereo unspecified) | 2.16 (inactive) | 0.726 | 0.576 | -5.9 (inactive) | 0.629 (inactive) | 0.417 (inactive) |
| CC(C)C[C@@H]1NC(=O)[C@@H]2C[C@H](C(=O)NCc3ccc(F)cc3)[C@H](c3ccc(O)cc3)N2C1=O | 0.8 (inactive) | 0.655 | -0.395 | -1.41 (inactive) | 0.13 (inactive) | 0.0555 (inactive) |
| C[C@H]1NC(=O)C([C@@H](C)OCc2ccccc2)NC(=O)[C@@]23C(=O)N[C@@H](Cc4ccccc4)C2[C@H](C)[C@@]2(C)O[C@H]2C3/C=C/CC/C=C/CNC1=O (stereo partly specified) | 0.249 (inactive) | -0.764 | -2.74 | -6.35 (inactive) | -0.295 (inactive) | 0.3 (inactive) |
| CN(C)CCCC[C@@H]1NC(=O)[C@H]2C[C@@H](C(=O)NCCCCCCNC(=O)CS)[C@@H](c3ccc(O)cc3)N2C1=O | 1.44 (inactive) | 0.868 | 0.323 | -2.87 (inactive) | -0.346 (inactive) | 0.128 (inactive) |
| Cc1cc(C)c(C(O)C2C=CC3C(=O)N(c4ccccc4)C(=O)C3N2Nc2ccc([N+](=O)[O-])cc2)c(C)c1 (stereo unspecified) | 0.756 (inactive) | 0.783 | -0.569 | -1.86 (inactive) | 0.487 (inactive) | 0.596 (inactive) |
| COCCOC(=O)N1C(=O)[C@@]2(c3cc(C#CCCO)ccc31)[C@H](C(=O)N1CCc3cc(OC)c(OC)cc3C1)[C@H]1C(=O)O[C@H](c3ccccc3)[C@H](c3ccccc3)N1[C@@H]2c1ccc(OCCO)cc1 | -0.608 (inactive) | 0.726 | -2.14 | 3.13 (inactive) | -0.148 (inactive) | -0.0047 (inactive) |
| Cc1ccc(F)cc1S(=O)(=O)N[C@@H]1CCN(C(=O)c2ccc(OC(C)C)cc2)C1 | 0.615 (inactive) | 0.805 | -1.21 | -5.21 (inactive) | 0.0079 (inactive) | -0.303 (inactive) |
| CC(C)(C)N1CC=CC23O[C@@H]4C=CCCOC(=O)C4[C@H]2C(=O)N(CCCO)[C@@H]3C1=O (stereo partly specified) | -0.508 (inactive) | -1.18 | -1.75 | -5.86 (inactive) | -0.0977 (inactive) | -0.102 (inactive) |
| CCOC(=O)C[C@H]1[C@H](OC(=O)Cc2ccc3c(c2)OCO3)[C@@H](NC(=O)c2ccccc2)c2cc(OCCCO)ccc2N1C(=O)c1ccc2ccccc2n1 | -0.263 (inactive) | -0.101 | 0.93 | -3.68 (inactive) | -0.467 (inactive) | -0.259 (inactive) |
| COC(=O)[C@@]1(Cc2ccc(OC)cc2)[C@H]2c3cc(C(=O)N4CCCC4)n(CCc4ccc(O)c(OC)c4)c3C[C@H]2CN1C(=O)c1ccccc1 | 0.739 (inactive) | -0.506 | -0.37 | -4.35 (inactive) | 0.219 (inactive) | 0.0055 (inactive) |
| CC(C)C[C@@H]1NC(=O)[C@@H]2C[C@H](C(=O)NCCCC[N+](C)(C)C)[C@H](c3cccc(OCCO)c3)N2C1=O | 0.974 (inactive) | 0.0734 | 0.0751 | -3.05 (inactive) | -0.366 (inactive) | -0.333 (inactive) |
| C=C(COC)C(=O)CC[C@H](OC(=O)c1ccccc1-c1ccccc1C(=O)O)c1ccc(OCCO)cc1 | 0.0817 (inactive) | 0.264 | -1.84 | -5.78 (inactive) | -0.33 (inactive) | -0.537 (inactive) |
| [N-]=[N+]=NCc1ccccc1C[C@@]1(C(=O)NCCN2CCOCC2)N=C(c2ccc(OCCCO)cc2)O[C@@H]1c1ccccc1CN=[N+]=[N-] | 0.607 (inactive) | 0.743 | -2.22 | -11.2 (active) | 0.243 (inactive) | 0.693 (inactive) |
| COC(=O)[C@H]1N=C(c2ccc(OCCCO)cc2)O[C@H]1c1ccccc1CN=[N+]=[N-] | 0.262 (inactive) | 0.62 | -1.79 | -1.53 (inactive) | 0.0721 (inactive) | 0.328 (inactive) |
| CO[C@H]1O[C@H](CO)[C@@H](OC(=O)Nc2ccc(C(F)(F)F)cc2)[C@H](OC(=O)Nc2ccccc2)[C@H]1OC(=O)Nc1ccccc1 | 1.91 (inactive) | 0.911 | -2.56 | -5.12 (inactive) | -0.628 (inactive) | -0.699 (inactive) |
| CN(C)C(=O)[C@@]1(Cc2ccccc2N=[N+]=[N-])N=C(c2ccc(OCCCO)cc2)O[C@H]1c1ccccc1N=[N+]=[N-] | 0.976 (inactive) | 0.596 | -2.32 | -4.6 (inactive) | 0.0092 (inactive) | 0.398 (inactive) |
